According to ChEMBL document CHEMBL1961873, “Compounds: GSK PKIS; Assays: Nanosyn kinase panel” (2012):
Where “and” joins values, the source holds several entries; their conditions need not be identical. Identical values can stand only once.

What was measured:
[1] = biological target: Serine/threonine-protein kinase MARK2 (Homo sapiens) (UniProt Q7KZI7); conditions: at 1 µM
[2] = biological target: PAS domain-containing serine/threonine-protein kinase (Homo sapiens) (UniProt Q96RG2); conditions: at 0.1 µM
[3] = biological target: PAS domain-containing serine/threonine-protein kinase (Homo sapiens) (UniProt Q96RG2); conditions: at 1 µM
[4] = biological target: Phosphorylase b kinase gamma catalytic chain, skeletal muscle/heart isoform (Homo sapiens) (UniProt Q16816); conditions: at 0.1 µM
[5] = biological target: Phosphorylase b kinase gamma catalytic chain, skeletal muscle/heart isoform (Homo sapiens) (UniProt Q16816); conditions: at 1 µM
[6] = biological target: T1, Phosphorylase b kinase gamma catalytic chain, liver/testis isoform (Homo sapiens) (UniProt P15735); conditions: at 0.1 µM
T1 sequence (whole entry): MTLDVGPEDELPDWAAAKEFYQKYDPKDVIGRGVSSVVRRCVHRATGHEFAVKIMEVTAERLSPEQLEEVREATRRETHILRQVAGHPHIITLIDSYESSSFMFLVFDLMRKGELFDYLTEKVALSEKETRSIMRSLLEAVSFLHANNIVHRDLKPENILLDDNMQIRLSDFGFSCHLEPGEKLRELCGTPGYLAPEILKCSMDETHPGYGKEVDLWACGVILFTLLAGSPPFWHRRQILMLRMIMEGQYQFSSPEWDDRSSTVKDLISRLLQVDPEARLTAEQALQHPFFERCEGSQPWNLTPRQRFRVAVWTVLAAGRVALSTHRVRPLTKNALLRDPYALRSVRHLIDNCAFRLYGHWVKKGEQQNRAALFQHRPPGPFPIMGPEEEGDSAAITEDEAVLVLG

[7] = biological target: T1, Phosphorylase b kinase gamma catalytic chain, liver/testis isoform (Homo sapiens); conditions: at 1 µM
[8] = biological target: Serine/threonine-protein kinase pim-1 (Homo sapiens) (UniProt P11309); conditions: at 0.1 µM
[9] = biological target: Serine/threonine-protein kinase pim-1 (Homo sapiens) (UniProt P11309); conditions: at 1 µM
[10] = biological target: Serine/threonine-protein kinase pim-2 (Homo sapiens) (UniProt Q9P1W9); conditions: at 0.1 µM;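 note: reported value is the mean percent inhibition of PIM2, measured in the GSK PKIS kinase inhibitor set screen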
Sequence of Serine/threonine-protein kinase pim-2 (Homo sapiens) (Q9P1W9 whole entry, looked up): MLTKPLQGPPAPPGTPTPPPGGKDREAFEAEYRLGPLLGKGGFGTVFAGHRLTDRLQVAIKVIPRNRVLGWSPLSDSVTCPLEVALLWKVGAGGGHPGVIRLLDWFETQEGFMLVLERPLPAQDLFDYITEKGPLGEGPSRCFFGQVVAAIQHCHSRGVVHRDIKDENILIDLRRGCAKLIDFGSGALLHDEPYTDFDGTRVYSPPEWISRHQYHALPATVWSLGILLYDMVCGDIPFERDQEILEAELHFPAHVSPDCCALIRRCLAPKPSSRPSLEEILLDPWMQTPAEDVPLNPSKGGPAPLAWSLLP

Sequence of Serine/threonine-protein kinase MARK2 (Homo sapiens) (Q7KZI7 whole entry, the tested form may be a part): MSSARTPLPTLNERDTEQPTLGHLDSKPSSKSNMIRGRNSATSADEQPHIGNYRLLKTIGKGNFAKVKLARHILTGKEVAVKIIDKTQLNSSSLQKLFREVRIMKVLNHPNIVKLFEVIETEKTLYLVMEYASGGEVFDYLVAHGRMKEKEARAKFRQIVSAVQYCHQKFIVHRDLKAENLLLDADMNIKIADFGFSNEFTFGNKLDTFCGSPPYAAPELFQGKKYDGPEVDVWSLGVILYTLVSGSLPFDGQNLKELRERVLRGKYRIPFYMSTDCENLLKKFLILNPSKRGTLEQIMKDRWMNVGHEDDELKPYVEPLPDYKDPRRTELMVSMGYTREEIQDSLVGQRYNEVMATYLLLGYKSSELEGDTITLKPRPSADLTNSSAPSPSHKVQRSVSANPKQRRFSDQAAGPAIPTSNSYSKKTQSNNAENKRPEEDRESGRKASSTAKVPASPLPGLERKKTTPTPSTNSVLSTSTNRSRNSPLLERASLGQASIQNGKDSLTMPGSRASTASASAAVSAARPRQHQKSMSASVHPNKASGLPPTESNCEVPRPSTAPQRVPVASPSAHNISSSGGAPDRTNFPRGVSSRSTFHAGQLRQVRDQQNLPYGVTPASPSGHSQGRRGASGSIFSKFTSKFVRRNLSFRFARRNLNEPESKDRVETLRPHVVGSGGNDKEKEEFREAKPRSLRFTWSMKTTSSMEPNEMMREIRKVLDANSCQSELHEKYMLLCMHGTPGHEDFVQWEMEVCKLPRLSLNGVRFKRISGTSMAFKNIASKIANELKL
Sequence of PAS domain-containing serine/threonine-protein kinase (Homo sapiens) (Q96RG2 whole entry, the tested form may be a part, canonical isoform): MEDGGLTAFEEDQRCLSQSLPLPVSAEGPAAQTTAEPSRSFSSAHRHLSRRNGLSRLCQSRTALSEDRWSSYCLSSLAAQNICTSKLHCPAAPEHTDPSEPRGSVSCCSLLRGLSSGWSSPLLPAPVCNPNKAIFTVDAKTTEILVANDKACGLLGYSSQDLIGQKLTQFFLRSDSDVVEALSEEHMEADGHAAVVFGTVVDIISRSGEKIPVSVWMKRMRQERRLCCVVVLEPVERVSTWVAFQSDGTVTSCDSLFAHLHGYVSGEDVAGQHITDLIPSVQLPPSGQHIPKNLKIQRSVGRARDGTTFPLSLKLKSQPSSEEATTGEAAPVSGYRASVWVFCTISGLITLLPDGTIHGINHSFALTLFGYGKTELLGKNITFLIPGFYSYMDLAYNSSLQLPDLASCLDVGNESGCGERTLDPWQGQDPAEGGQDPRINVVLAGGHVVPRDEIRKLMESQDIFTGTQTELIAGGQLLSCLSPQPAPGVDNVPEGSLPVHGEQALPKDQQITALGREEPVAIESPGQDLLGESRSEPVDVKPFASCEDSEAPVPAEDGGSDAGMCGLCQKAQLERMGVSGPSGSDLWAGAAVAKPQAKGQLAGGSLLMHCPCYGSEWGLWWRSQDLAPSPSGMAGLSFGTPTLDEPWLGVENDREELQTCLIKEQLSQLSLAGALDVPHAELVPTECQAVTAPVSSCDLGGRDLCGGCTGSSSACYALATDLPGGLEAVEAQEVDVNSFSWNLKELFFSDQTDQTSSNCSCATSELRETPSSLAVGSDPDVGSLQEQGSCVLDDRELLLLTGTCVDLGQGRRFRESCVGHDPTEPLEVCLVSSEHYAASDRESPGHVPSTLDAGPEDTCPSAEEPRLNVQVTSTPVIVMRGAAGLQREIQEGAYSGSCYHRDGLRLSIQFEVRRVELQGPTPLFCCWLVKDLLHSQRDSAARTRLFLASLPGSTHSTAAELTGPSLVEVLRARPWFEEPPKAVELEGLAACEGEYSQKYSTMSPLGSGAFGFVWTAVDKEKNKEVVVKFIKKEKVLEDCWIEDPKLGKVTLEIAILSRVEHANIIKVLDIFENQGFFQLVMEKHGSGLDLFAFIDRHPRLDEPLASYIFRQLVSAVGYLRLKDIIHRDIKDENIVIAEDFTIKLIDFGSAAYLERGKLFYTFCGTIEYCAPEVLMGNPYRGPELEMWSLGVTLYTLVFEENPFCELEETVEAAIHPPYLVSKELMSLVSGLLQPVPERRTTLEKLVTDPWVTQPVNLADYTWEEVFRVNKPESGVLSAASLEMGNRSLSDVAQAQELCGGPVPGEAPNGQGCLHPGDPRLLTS
Sequence of Serine/threonine-protein kinase pim-1 (Homo sapiens) (P11309 whole entry, looked up): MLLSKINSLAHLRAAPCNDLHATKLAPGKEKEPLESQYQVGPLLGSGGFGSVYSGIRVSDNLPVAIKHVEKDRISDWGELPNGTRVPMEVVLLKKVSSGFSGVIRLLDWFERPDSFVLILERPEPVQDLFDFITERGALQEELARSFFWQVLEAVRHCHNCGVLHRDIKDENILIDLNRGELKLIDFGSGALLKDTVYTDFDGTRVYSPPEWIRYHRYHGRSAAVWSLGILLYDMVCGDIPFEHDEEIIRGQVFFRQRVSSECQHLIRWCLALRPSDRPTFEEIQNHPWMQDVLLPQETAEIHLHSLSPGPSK
Sequence of Phosphorylase b kinase gamma catalytic chain, skeletal muscle/heart isoform (Homo sapiens) (Q16816 whole entry, looked up, canonical isoform): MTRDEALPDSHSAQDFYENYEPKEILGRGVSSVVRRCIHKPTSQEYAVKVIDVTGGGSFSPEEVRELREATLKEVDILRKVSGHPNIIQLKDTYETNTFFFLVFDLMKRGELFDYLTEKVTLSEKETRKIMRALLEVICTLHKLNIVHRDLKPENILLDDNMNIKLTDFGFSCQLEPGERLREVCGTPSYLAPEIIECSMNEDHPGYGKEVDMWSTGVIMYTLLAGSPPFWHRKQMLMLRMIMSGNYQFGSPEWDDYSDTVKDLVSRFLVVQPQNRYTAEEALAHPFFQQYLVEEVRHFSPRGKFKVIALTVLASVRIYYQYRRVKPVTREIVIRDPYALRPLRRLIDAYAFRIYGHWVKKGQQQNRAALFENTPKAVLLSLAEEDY

| SMILES | inhibition [1] | inhibition [2] | inhibition [3] | inhibition [4] | inhibition [5] | inhibition [6] | inhibition [7] | inhibition [8] | inhibition [9] | inhibition [10] |
| --- | --- | --- | --- | --- | --- | --- | --- | --- | --- | --- |
| OCCCNc1nccc(-c2c(-c3ccc(F)cc3)nn3cc(C(F)(F)F)ccc23)n1 | 1.92% | -0.08% | -2.07% | 2.26% | 5.59% | 2.88% | -0.79% | 0.12% | 1.6% | 0.32% |
| COc1cc(Nc2ncc(-c3ccccc3)o2)cc(OC)c1 | 2.52% | -1.02% | -0.79% | 5.83% | 14.1% | 4.54% | 5.45% | 1.14% | 1.63% | 0.58% |
| Cc1cc(O)cc(C)c1/C=C/c1cncc(C(=O)OC(C)(C)C)c1 | 1.18% | -0.08% | 0.02% | 3.95% | -7.1% | 3.11% | 1.25% | 0.18% | 0.23% | 0.32% |
| O=C(O[C@H]1CN[C@H](C#Cc2cc3ncnc(Nc4ccc5c(cnn5Cc5ccccc5)c4)c3s2)C1)N1CCOCC1 | 1.58% | 1.66% | 0.95% | 2.11% | 6.5% | -0.83% | -1.47% | -1.14% | -0.83% | -0.43% |
| O=C(O[C@H]1CN[C@H](C#Cc2cc3ncnc(Nc4ccc5c(ccn5Cc5cc(F)ccc5F)c4)c3s2)C1)N1CCOCC1 | -0.27% | 0.1% | -1.39% | 3.09% | 4.72% | 4.96% | 2.49% | 0.84% | 0.83% | 0.44% |
| CC1=C(C(=O)Nc2ccc3[nH]nc(C)c3c2)C(c2ccc(C(F)(F)F)cc2)CC(=O)N1 (stereo not given) | 4.76% | 0.2% | -1.78% | 4.32% | 0.7% | 2.48% | -2.45% | 1.05% | 0% | 0% |
| Nc1nonc1-c1nc2cnccc2n1C1CC1 | 17.9% and 14.9% | 0.62% and -0.65% | 1.08% and 0.92% | 5% and 3.93% | 7.51% and 3.48% | 4.1% and 2.66% | 1.15% and 2.16% | 12.4% and 13.8% | 56.3% and 59.1% | 1.57% and -2.36% |
| Cn1c(-c2nonc2N)nc2cnccc21 | 4.69% | 0.4% | -0.76% | 1.82% | 0.15% | 4.05% | 1.59% | 2.15% | 16.4% | -0.31% |
| COc1c(C(N)=O)cc(-c2ccc(Cl)cc2)cc1-c1ccc(S(N)(=O)=O)cc1 | 1.57% | -2.39% | -1.49% | 0.45% | 3.12% | 3.72% | 5.17% | 1.83% | 2.23% | -0.64% |
| NS(=O)(=O)c1cccc(N/C=C2\C(=O)Nc3ccccc32)c1 | 12.6% | -0.26% | -1.04% | 7.73% | 33.3% | 5.62% | 13.4% | 0.75% | 0.73% | -0.33% |
| COc1cc2c(cc1Nc1nc(Nc3cccc(F)c3C(N)=O)c3cc[nH]c3n1)N(C(=O)CN1CCN(C(C)C)CC1)CC2 | 3.63% | -0.77% | -0.72% | 0.29% | 9.54% | 3.29% | 5.63% | 1.43% | 0.21% | -0.02% |
| CCOc1ccc2c(-c3ccnc(Nc4cc(OC)cc(C(F)(F)F)c4)n3)cnn2n1 | 1.23% | 0% | 0.64% | 1.57% | 0.94% | 0.61% | 0.99% | 0.51% | -0.17% | -0.46% |
| NC(=O)c1ccc2c(-c3ccnc(NCCCO)n3)c(-c3ccc(F)cc3)nn2c1 | 1.98% | 0.06% | -1.12% | 6.92% | 7.38% | 5.28% | 2.16% | 1.1% | 0.82% | -0.18% |
| O=C1Nc2ccccc2/C1=C1\CCc2cc(O)ccc21 | 24% | 0.2% | -1.25% | 9.05% | 40.6% | 6.64% | 9.59% | 2.37% | 10.2% | -0.2% |
| CCS(=O)(=O)c1ccc(OC)c(Nc2ncc(-c3cccc(F)c3)o2)c1 | 2.64% | -0.05% | -0.06% | 6.05% | 24.7% | 6.86% | 8.13% | 1.98% | 4.66% | -0.96% |
| NS(=O)(=O)c1ccc(N/N=C2\C(=O)Nc3ccc(C(=O)NCc4ccncc4)cc32)cc1 | 21.3% | 0.76% | 2.6% | 5.19% | 28.9% | 4.99% | 11.4% | 1.75% | 7.29% | 0.12% |

| SMILES | inhibition [1] | inhibition [2] | inhibition [3] | inhibition [4] | inhibition [5] | inhibition [6] | inhibition [7] | inhibition [8] | inhibition [9] | inhibition [10] |
| --- | --- | --- | --- | --- | --- | --- | --- | --- | --- | --- |
| N#Cc1ccc2c(-c3ccnc(NC4CC4)n3)c(-c3ccc(F)cc3)nn2c1 | 0.62% | 1.11% | 0.62% | 0.42% | 2.62% | 1.29% | 0.44% | -0.01% | -1.52% | -0.15% |
| Cc1ccc(-c2cc3c(NC(=O)C4CC4)ncnc3o2)cc1 | 3.45% | 0.53% | 0.26% | 3.62% | 9.89% | 4.46% | 1.83% | 0.73% | 1.91% | 0.35% |
| CS(=O)(=O)Nc1ccc(-c2ccc3c(NC(=O)C4CC4)n[nH]c3c2)cc1 | 0.66% | 0.49% | -0.44% | 1.67% | 5.46% | 3.59% | -0.4% | 0.94% | 2% | 0.44% |
| Cc1cc(O)cc(C)c1/C=C/c1cncc(C(N)=O)c1 | 1.96% | 0.45% | -0.18% | 3.36% | 2.58% | 2.43% | 0.42% | 0.11% | 0.65% | 0.8% |
| COc1ccc2ncn(-c3cc(O[C@H](C)c4ccccc4C(F)(F)F)c(C(N)=O)s3)c2c1 | 4.83% | -0.55% | 0.78% | 1.28% | 3.44% | -1.44% | 0.1% | 1.71% | 7.56% | -0.14% |
| Cc1nnc(-c2cccc(-c3ccc(C(=O)NCC4CC4)cc3)c2)o1 | 1.69% | 0.89% | 0.76% | 3.57% | 5.91% | 7.39% | 7.38% | -0.37% | 1.97% | 0.91% |
| c1cnn2ncc(-c3ccnc(NCCCN4CCOCC4)n3)c2c1 | -1.01% | -1.6% | -2.98% | 4.51% | 4.16% | 4.4% | 2.46% | -0.24% | 1.23% | -0.27% |
| CCn1c(-c2nonc2N)nc2cncc(C(=O)NCCNC)c21 | 14% | 0.06% | 3.5% | 4.55% | 7.35% | 5.01% | 6.69% | 46.4% | 87% | 1.81% |
| CN1CCN(Cc2ccc(-c3cc4ncnc(Nc5ccc(OCc6cccc(F)c6)c(Cl)c5)c4s3)o2)CC1 | 2.8% and -1.69% | 1.09% and -0.73% | 0.63% and 0.18% | 4.48% | 6.3% and 12.4% | 3.47% and 7.21% | 2.85% and 9.87% | -0.54% and 0.21% | 1.02% and 0.98% | -0.52% and 0.67% |
| COc1cc(N2CCN(C(C)C)CC2)ccc1Nc1nc(Nc2cccc3ncccc23)c2cc[nH]c2n1 | 1.39% | -0.26% | -0.72% | 2.93% | 28.6% | -1.68% | 0.96% | 0.12% | 0.51% | -0.9% |
| CN1CCC(n2cnc(-c3ccc(F)cc3)c2-c2ccnc(NCCO)n2)CC1 | -0.08% | 0.82% | 0.93% | 2.34% | 5.88% | 4.56% | 7.31% | 0.34% | 1.55% | 0.95% |
| NS(=O)(=O)c1ccc(N/N=C2\C(=O)Nc3cccc(CCc4ccncc4)c32)cc1 | 4.73% | 1.68% | 1% | 4.94% | 11.7% | 0.33% | -0.92% | 0.54% | 1.13% | 0.11% |
| COC(=O)Nc1nc2ccc(Oc3ccc(NC(=O)Nc4cc(C(F)(F)F)ccc4F)cc3)cc2s1 | -0.26% | -0.29% | -0.57% | -9.77% | 1.81% | -0.83% | -1.17% | 0.9% | 1.19% | -0.21% |
| COC(=O)Nc1nc2cc(Oc3ccc(NC(=O)Nc4ccccc4)cc3)ccc2[nH]1 | -0.9% | 0.34% | 1.02% | 4.15% | 5.64% | 4.43% | 6.25% | -0.24% | 0.02% | 0.15% |
| O=C(O[C@H]1CN[C@H](C#Cc2cc3ncnc(Nc4ccc(OCc5cccc(F)c5)c(Cl)c4)c3s2)C1)N1CCOCC1 | -1.51% | 0.31% | 0.78% | 6.72% | 7.76% | 7.04% | 9.85% | 0.79% | 0.58% | -0.36% |
